Calls of active or inactive are those of the source. Rule for the calls: active = hit-call score of the fitted dose curve at least 0.9, where 1 is the maximum; inactive = score below 0.9.
Test: ATG_SREBP_CIS: Attagene CIS-FACTORIAL HepG2 Assay for human Sterol Regulatory Element Binding (SREBP) (AID 2282962)
Conditions: HepG2 Attagene cis-factorial SREBP reporter, mRNA; actives raise or lower the signal
Procedure, shortened: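 HepG2 cells transiently transfected with multiplexed cis-element reporter units report endogenous transcription factor activity. After 24 h of chemical exposure, reporter mRNA was quantified by RT-PCR, 6-FAM labelling, HpaI digestion and capillary electrophoresis; bidirectional fits used DMSO as baseline.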

outcome, inactive:
O=C(Nc1ccc(Cl)c(Cl)c1)c1cc(Cl)cc(Cl)c1O, c1ccc2c(c1)CCC2, Clc1ccc(Nc2nnc(Cc3ccncc3)c3ccccc23)cc1, CCC(=O)C=Cc1ccc(OC)cc1, CC1CCC(C(=O)O)CC1 (stereo not given), CC1CNCC(C)O1 (stereo not given), Nc1ccc(O)c(C(=O)O)c1, Cc1[nH]nc2c1N=C(c1ccccc1Cl)c1cc([N+](=O)[O-])ccc1N2, O=C(Nc1cccc([N+](=O)[O-])c1)c1cc2ccccc2cc1O, CCc1cccc(CC)c1NC(=O)C(=O)O, CCCCCCc1ccc(N)cc1, CCCCCc1ccc(O)cc1, O=C1OC(=O)c2cc(-c3ccc4c(c3)C(=O)OC4=O)ccc21, FC(F)(F)C(F)(F)C(F)(F)C(F)(F)I, OCCN1CN(CCO)CN(CCO)C1, Oc1c(Cl)cc(Cl)cc1Sc1cc(Cl)cc(Cl)c1O, CC(C)(c1ccc(Oc2ccc(N)cc2)cc1)c1ccc(Oc2ccc(N)cc2)cc1, CCCC=O, CCCCCCCCC(C)=O, Cc1ccc(C)c(S(=O)(=O)O)c1

— PubChem BioAssay (EPA / NIEHS)
